CYP2C9 inhib – blockers of cytochrome P450 2C9 activity – biochemical, luminescence, ADME assay, primary screen; CYP2C9 Supersomes, luciferin-H conversion; inhibition, % at 5 µM; 20% of 96,000 active;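 active = blocking of liver enzyme CYP2C9 beyond about 50% at 5 µM, limit read from the data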
hDAT+cocaine – changed hDAT dopamine uptake under cocaine IC80, either direction, primary screen, cocaine antagonist project, cell-based, LLC-PK1 hDAT, [14C]-dopamine uptake, MLSMR | LLC-PK1 hDAT cells, [14C]-dopamine uptake with cocaine IC80; actives deviate in either direction | B-score at 10 µM | 1.3% of 110,000 active | AID 449768, 2010;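 active = Z score or B-score, a plate-position-corrected score, falls beyond the plate's 99.7% confidence bounds, in either direction; inactive = both scores lie inside the 99.7% bounds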;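 note: scored against the spread of the other compound wells on the same plate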
D1 allo mod – D1 CRE-luciferase signal change, two-sided – cell-based, HEK293 D1, dopamine EC30, D1 allosteric modulator project, primary screen. D(1A) dopamine receptor (Homo sapiens), P21728. dopamine EC30 potentiation; actives deviate in either direction. B-score at 10 µM. 5.9% of 58,000 active;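 active = luminescence count or its row- and column-corrected plate score outside the 99.7% band of the plate's sample wells, on either side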
Target sequence (P21728 whole entry, looked up): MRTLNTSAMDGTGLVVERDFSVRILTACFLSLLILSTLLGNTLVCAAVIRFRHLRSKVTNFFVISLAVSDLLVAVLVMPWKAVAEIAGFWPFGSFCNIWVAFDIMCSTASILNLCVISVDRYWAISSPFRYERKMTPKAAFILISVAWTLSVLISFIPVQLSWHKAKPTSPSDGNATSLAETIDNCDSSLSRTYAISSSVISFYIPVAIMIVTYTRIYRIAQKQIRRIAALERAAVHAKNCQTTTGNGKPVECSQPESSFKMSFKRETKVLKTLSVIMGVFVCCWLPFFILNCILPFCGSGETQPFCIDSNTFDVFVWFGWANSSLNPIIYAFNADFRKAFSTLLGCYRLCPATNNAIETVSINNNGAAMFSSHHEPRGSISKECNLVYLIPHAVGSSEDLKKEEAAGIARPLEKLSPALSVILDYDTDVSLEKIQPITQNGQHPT
CYP2C19 inhib – blockers of cytochrome P450 2C19 activity – biochemical, luminescence, ADME assay, primary screen | CYP2C19 Supersomes, luciferin-H EGE luminescence, 30 min | inhibition, % at 5 µM | 21% of 96,000 active;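 active = CYP2C19 inhibition above a set limit at 5 µM in the primary screen, cut at about 50% in these data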;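 note: plate controls were negative control wells for no effect and 2.5 mM tranylcypromine positive control for full effect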
CYP2C19 act – human CYP2C19 activators, primary screen, biochemical, luminescence; recombinant CYP2C19, luciferin-H EGE luminescence; hits give high values; 0 = fully inhibited enzyme, 1 = untreated enzyme; activation factor at 5 µM; 96,000 tested, under 10 active; AID 1025, 2008;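 active = activation factor of at least 2 at 5 µM in the primary screen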;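 note: 0 = wells with 2.5 mM tranylcypromine and 1 = vehicle-only wells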
CYP2C9 act – human CYP2C9 activators, primary screen, biochemical, luminescence; 1.4% of 96,000 active; recombinant CYP2C9, luciferin-H conversion; hits give high values; factor 1 = untreated enzyme, 0 = blocked; activation factor at 5 µM;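 active = activation factor of 2 or more for CYP2C9 at a 5 µM dose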;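 note: 0 = sulfaphenazole-blocked wells and 1 = vehicle-only wells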
* marks the source's active call; other numbers are inactive results; / = no result shown. Compounds with a hit are over-represented: about 28% of the library has one in this group of screens.

SMILES	CYP2C9 inhib	hDAT+cocaine	D1 allo mod	CYP2C19 inhib	CYP2C19 act	CYP2C9 act
CN(C)S(=O)(=O)c1ccc(S(=O)(=O)N2CCCC2)cc1	1	0.61	/	62*	0.4	1
CCOC(=O)c1c(NC(=O)CC(C)C)sc(C(C)=O)c1C	/	0.27	/	/	/	/
COCc1cc(C)nc(N)c1C#N	-9	-1.8	/	-25	1.3	1.1
CCCc1nnc(SCc2ccc(OC)cc2)n1N	14	-0.33	0.49	51*	0.5	0.9
COC(=O)c1cc(NC(=O)CSc2nncn2C)cc(C(=O)OC)c1	27	-0.073	/	22	0.8	0.7
COc1cccc(C2CC(c3ccccc3OC)n3ncnc3N2)c1 (stereo not drawn)	66*	0.06	0.18	96*	0	0.3
Oc1ccc(N2CCN(c3ncnc4sc5c(c34)CCC5)CC2)cc1	-4	-1.5	-1.9	12	0.9	1
COc1ccc(Cn2c(CCC(=O)NCc3ccco3)nc3cccnc32)cc1	26	0.095	1.2	29	0.7	0.7
CCc1nnc(SCC(=O)NC2CCCCC2)nc1CC	-25	-0.77	-0.23	4	1	1.2
CCC(C)(C)n1nnnc1C(c1cc2cc(C)ccc2[nH]c1=O)N1CCCc2ccccc21 (stereo not drawn)	64*	/	/	33	0.7	0.4
Cc1ccc(-n2c(N)c(C(=O)NCc3cccnc3)sc2=S)cc1	19	-1.7	/	17	0.8	0.8
O=S(=O)(NC1=NCCC1)c1cccs1	-7	1	0.11	8	0.9	1.1
CC(=O)CC(=O)Nc1ccccc1NC(C)=O	1	0.59	-0.23	-2	1	1
COc1cccc(-c2nc(CS(=O)(=O)CC(=O)Nc3c(C)cccc3C)c(C)o2)c1	16	0.066	/	-7	1.1	0.8
Cc1ccc(CNC(=O)C(C)OC(=O)c2cccs2)cc1 (stereo not drawn)	68*	-0.33	/	77*	0.2	0.3
O=C(Cn1nc(C(F)F)cc1C(F)F)NNC(=S)Nc1ccc(Cl)cc1	71*	-0.16	/	45	0.6	0.3
Cc1ccccc1OCC(=O)Nc1ccc2c(c1)OCO2	30	/	-1.7	66*	0.3	0.7
CCOC(=O)c1sc(=S)n(-c2ccc(Cl)cc2)c1SC	27	0.0092	/	-1	1	0.7
CC1(C2(O)CC(c3ccccc3)ON2)CCCCC1 (stereo not drawn)	16	-0.37	0.019	54*	0.5	0.8
O=C(/C=C/c1ccc(Cl)cc1Cl)NCc1ccncc1	76*	2.3*	/	81*	0.2	0.2
Cc1ccc(C(=O)CCNc2ccc(Br)cc2)o1	27	0.63	0.12	91*	0.1	0.7
O=C(NCc1ccc2c(c1)OCO2)c1ccc(COc2cc(Cl)ccc2Cl)o1	94*	0.63	/	57*	0.4	0.1
Cc1cc(Nc2ccc(Cl)cc2)n(-c2cccc(Cl)c2)n1	98*	-0.67	/	99*	0	0
N#C/C(=C/c1ccc(F)cc1)c1nc(CCN2C(=O)c3ccccc3C2=O)cs1	18	1.9	/	15	0.8	0.8
O=C1C2Sc3[nH]c(=O)sc3C(c3ccccc3)C2C(=O)N1c1ccccc1 (stereo not drawn)	18	1.7	/	57*	0.4	0.8
SMILES	CYP2C9 inhib	hDAT+cocaine	D1 allo mod	CYP2C19 inhib	CYP2C19 act	CYP2C9 act
O=C1c2ccccc2NC(c2ccccn2)N1c1ccccc1F (stereo not drawn)	/	-1.2	/	/	/	/
Cc1ccc(S(=O)(=O)N2CCSC2C(=O)O)cc1 (stereo not drawn)	/	-0.24	/	/	/	/
CC(C)n1c(-c2ccco2)csc1=Nc1cccnc1	60*	-0.8	0.16	65*	0.4	0.4
CCCC(=O)Nc1nc2c(OC)ccc(OC)c2s1	61*	0.16	-0.048	30	0.7	0.4
CCOC(=O)c1cc2c(=O)n3ccccc3nc2n(Cc2ccccc2Cl)c1=N	57*	/	/	22	0.8	0.4
CC1CC(C(F)(F)C(F)(F)F)n2nc(C(=O)O)cc2N1 (stereo not drawn)	-10	/	-0.38	-9	1.1	1.1
Fc1ccc(-n2nnc(-c3ccnc4ccccc34)n2)cc1	/	0.27	/	/	/	/
COC(=O)Nc1ccc(S(=O)(=O)N2c3ccccc3CCC2C)cc1 (stereo not drawn)	39	-0.086	-1.5	27	0.7	0.6
CC(=O)Nn1c(COc2ccccc2C)nc2ccccc2c1=O	77*	0.061	1.8	76*	0.2	0.2
COc1cccc(-c2noc(C3CCCN(S(=O)(=O)c4cccc(Cl)c4C)C3)n2)c1 (stereo not drawn)	51*	0.45	-0.42	40	0.6	0.5
O=C(O)C1CC(=O)N(Cc2ccccc2)C1 (stereo not drawn)	-40	-0.66	-0.21	-2	1	1.4
O=C(Nc1ccc2c(c1)OCCO2)C1CCN(C(=O)c2ccc(F)cc2)CC1	23	0.0005	-0.66	19	0.8	0.8
O=C1c2cccnc2C(Nc2ccc(S(=O)(=O)N3CCCCC3)cc2)N1Cc1ccccc1 (stereo not drawn)	33	1	-1.4*	13	0.9	0.7
CC(C)(C)C(=O)Nc1ccccc1N1CCN(C(=O)c2ccc(Cl)cc2)CC1	75*	0.79	-0.34	76*	0.2	0.3
O=C(NCc1cccnc1)c1ccc(COc2cccc3ccccc23)o1	2	0.78	/	53*	0.5	1
O=C(/C=C/c1cc([N+](=O)[O-])ccc1OC(F)F)NCc1ccc(F)cc1	-7	0.23	/	34	0.7	1.1
O=C1Nc2ccccc2/C1=N\c1sc2c(c1C(=O)Nc1ccccc1)CCCC2	/	0.38	/	/	/	/
Nc1c(S(=O)(=O)c2cc(Cl)ccc2Cl)c2nc3ccccc3nc2n1CCN1CCOCC1	96*	1.2	/	79*	0.2	0
Cc1cc(-c2ccccc2)nc2cc(C(=O)NCc3ccco3)nn12	/	0.58	/	/	/	/
O=S(=O)(Cc1ccccc1)N1CCCC(c2nc(-c3ccc(F)cc3)no2)C1 (stereo not drawn)	10	0.65	-0.0022	20	0.8	0.9
Nc1nc(SCC(=O)N2CCc3ccccc32)[nH]c(=O)c1-c1ccccc1	44	0.22	-0.25	9	0.9	0.6
COc1ccccc1Oc1nc2c(c(=O)n(Cc3ccccc3F)c(=O)n2C)n1C	-10	0.81	0.2	60*	0.4	1.1
COCCCn1c(SCC(=O)OC2CCCCC2)nnc1-c1cccs1	-73	1.8	/	85*	0.2	1.7
Cn1nnc2cc(C(=O)N3CCC(c4ccccc4)C3)ccc21 (stereo not drawn)	25	0.37	/	80*	0.2	0.7
